Assay results as given in PubChem BioAssay (NCATS).
Results filed as inconclusive are left out. Activity calls are given as the source filed them. Unless noted, calls follow the shape of the dose curve; as a rule, active = well fitted curve in the direction sought with a large enough effect; inconclusive = small, poorly fitted or top-dose-only effect, or another doubt; inactive = no such curve, though single readings can be large; an effect the other way counts as inactive or inconclusive.

Test system: not listed separately
Assay: S16 Schwann cell viability assay (CellTiter-Glo assay) (AID 624031);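 also: cellular ATP luminescence as a viability measure; plate controls were DMSO-treated cells for no effect and cell-free wells for full effect; nearly all actives have a fitted effect of over 70% in size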
Settings: S16 rat Schwann cells viability, 24 h; series mostly up to 57.5 µM; activity change, negative = cytotoxicity: at the top concentration
Summary of the method: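 Native S16 rat Schwann cells in DMEM/10% FBS without phenol red were incubated overnight, then exposed to compounds for 24 h at 37 °C/5% CO2. Viability was read as ATP luminescence (CellTiter-Glo), normalized to no-cell wells and DMSO (0%).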

SMILES	activity change, negative = cytotoxicity	Potency
CN1CCN(c2c(F)cc3c(=O)c(C(=O)O)cn(CCF)c3c2F)CC1	0% (inactive)	–
COC(=O)Nc1nc2ccc(Sc3ccccc3)cc2[nH]1	-27.2% [at 25.7 µM] (inactive)	–
CCOCC(O)COc1ccc(NC(=O)CC[S+](C)C)cc1 (centres undefined)	-13.3% (inactive)	–
Cc1oc(=O)oc1CN1CCN(c2cc3c(cc2F)c(=O)c(C(=O)O)c2n3C(C)S2)CC1 (centres undefined)	5.76% (inactive)	–
CCn1cc(C(=O)O)c(=O)c2cc(F)c(N3CCNCC3)cc21	6.84% [at 25.7 µM] (inactive)	–
COc1ncnc(NS(=O)(=O)c2ccc(N)cc2)c1OC	-21.2% (inactive)	–
CCc1c2c(nc3ccc(OC(=O)N4CCC(N5CCCCC5)CC4)cc13)-c1cc3c(c(=O)n1C2)COC(=O)[C@]3(O)CC	9.45% (inactive)	–
COc1ccc(-c2ccc3cc(C(=O)O)ccc3c2)cc1C12CC3CC(CC(C3)C1)C2	5.98% (inactive)	–
C#CCN[C@@H]1CCc2ccccc21	11.6% (inactive)	–
COc1cnc(NS(=O)(=O)c2ccc(N)cc2)nc1	0.398% [at 25.7 µM] (inactive)	–
Nc1nc(N)nc(-c2cc(Cl)ccc2Cl)n1	4.53% (inactive)	–
Clc1ccccc1CN1CCc2sccc2C1	-11.9% (inactive)	–
Nc1ccc(S(=O)(=O)Nc2ccccn2)cc1	-12% [at 25.7 µM] (inactive)	–
CCN(C)C(=O)Oc1cccc([C@H](C)N(C)C)c1	-19.5% (inactive)	–
CCn1cc(C(=O)O)c(=O)c2cc(F)c(N3CCNCC3)nc21	8.22% [at 25.7 µM] (inactive)	–
Nc1[nH]c(=O)ncc1F	6.18% [at 25.7 µM] (inactive)	–
CC(C)NCC(O)c1ccc(NS(C)(=O)=O)cc1 (centres undefined)	–	inactive
COc1cc(NS(=O)(=O)c2ccc(N)cc2)nc(OC)n1	-3.76% [at 25.7 µM] (inactive)	–
CCCN[C@H]1CCc2nc(N)sc2C1	-3.48% (inactive)	–
Cn1nnc2c(C(N)=O)ncn2c1=O	0% (inactive)	–
O=S(=O)(O)CCS	-21.4% (inactive)	–
CCCCOc1ccc(CC(=O)NO)cc1	-4.81% [at 25.7 µM] (inactive)	–
O=S(=O)(c1cccc2cnccc12)N1CCCNCC1	-18.1% (inactive)	–
O=C(O)CCn1c2c(c3ccccc31)C[C@H](NS(=O)(=O)c1ccc(F)cc1)CC2	4.05% (inactive)	–
CNS(=O)(=O)Cc1ccc2[nH]cc(CCN(C)C)c2c1	-19.1% (inactive)	–
CN1CCN(c2c(F)cc3c(=O)c(C(=O)O)cn4c3c2OCN4C)CC1	-11.2% (inactive)	–
CCOC(=O)[C@H](CCc1ccccc1)N[C@H]1CS[C@H](c2cccs2)CN(CC(=O)O)C1=O	7.24% (inactive)	–
Nc1nc(N)c2nc(CNc3ccc(C(=O)NC(CCC(=O)O)C(=O)O)cc3)cnc2n1 (centres undefined)	-2.77% (inactive)	–
NC(N)=NC(N)=NCCc1ccccc1	–	inactive

Test system: not listed separately
Assay: S16 Schwann cell PMP22 intronic element firefly luciferase assay (AID 624032); also: nearly all actives have a fitted effect of over 30% in size; also: potency is read from the fitted curve at half-maximal effect;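 as to activity change, negative = inhibition: plate controls were DMSO for no effect and PTC124 positive control mean for full effect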
Settings: S16 rat Schwann cells, PMP22 element FLuc, 24 h; series mostly up to 57.5 µM; activity change, negative = inhibition: at the top concentration
Summary of the method: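 Rat S16 Schwann cells stably carrying a PMP22 intronic element-driven Fluc reporter were seeded overnight, then exposed to compounds for 24 h at 37 °C. Luminescence was normalized to PTC124 (positive control) and DMSO (0% activity).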

SMILES	activity change, negative = inhibition	Potency
COC(=O)Nc1nc2ccc(Sc3ccccc3)cc2[nH]1	22.1% [at 25.7 µM] (inactive)	–
Oc1c(Cl)cc(Cl)c2cccnc12	–	3.61 µM (active)
C#CCN[C@@H]1CCc2ccccc21	9.08% (inactive)	–
COc1cnc(NS(=O)(=O)c2ccc(N)cc2)nc1	-27.3% [at 25.7 µM] (inactive)	–
Nc1nc(N)nc(-c2cc(Cl)ccc2Cl)n1	-11.2% (inactive)	–
CNC(=O)c1cc(Oc2ccc(NC(=O)Nc3ccc(Cl)c(C(F)(F)F)c3)cc2)ccn1	–	12.8 µM (active)
Clc1ccccc1CN1CCc2sccc2C1	-18.5% (inactive)	–
Nc1ccc(S(=O)(=O)Nc2ccccn2)cc1	0.544% [at 25.7 µM] (inactive)	–
Nc1[nH]c(=O)ncc1F	1.76% [at 25.7 µM] (inactive)	–
COc1cc(NS(=O)(=O)c2ccc(N)cc2)nc(OC)n1	19.8% [at 25.7 µM] (inactive)	–
O=S(=O)(O)CCS	-6.34% (inactive)	–
CNS(=O)(=O)Cc1ccc2[nH]cc(CCN(C)C)c2c1	-4.58% (inactive)	–
CN1CCN(c2c(F)cc3c(=O)c(C(=O)O)cn4c3c2OCN4C)CC1	12.1% (inactive)	–
CCOC(=O)[C@H](CCc1ccccc1)N[C@H]1CS[C@H](c2cccs2)CN(CC(=O)O)C1=O	-8.84% (inactive)	–
NC(N)=NC(N)=NCCc1ccccc1	-10.3% (inactive)	–

Test system: not listed separately
Assay: S16 Schwann cell PMP22 intronic element beta-lactamase assay (AID 624044; calls by dose curve; also: nearly all actives have a fitted effect of over 15% in size; also: potency is read from the fitted curve at half-maximal effect;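 as to ratio activity, negative = inhibition: 0% = DMSO and -100% = potassium clavulanate positive control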)
Settings: S16 rat Schwann cells, PMP22 element beta-lactamase FRET, 24 h; series mostly up to 38.3 µM; ratio activity, negative = inhibition: at the top concentration
Summary of the method: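 Beta-lactamase reporter under a PMP22 intronic regulatory element in stable S16 rat Schwann cells; 24 h compound exposure. 460 nm blue signal normalized between DMSO (0%) and potassium clavulanate, with 535 nm FRET tracking viability; curves classed by r2 and response.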

SMILES	Potency	ratio activity, negative = inhibition
Oc1c(Cl)cc(Cl)c2cccnc12	28.2 µM (active)	–
CNC(=O)c1cc(Oc2ccc(NC(=O)Nc3ccc(Cl)c(C(F)(F)F)c3)cc2)ccn1	15.8 µM (active)	–
COc1cccc(N(C)C(=S)Oc2ccc3c(c2)CCCC3)n1	–	-20.3% (inactive)
Nc1ccc(S(=O)(=O)Nc2ccccn2)cc1	–	0.767% [at 17.1 µM] (inactive)
CC(C)NCC(O)c1ccc(NS(C)(=O)=O)cc1 (centres undefined)	inactive	–
O=S(=O)(O)CCS	–	3.11% (inactive)
CCOC(=O)[C@H](CCc1ccccc1)N[C@H]1CS[C@H](c2cccs2)CN(CC(=O)O)C1=O	–	-1.64% (inactive)
Nc1nc(N)c2nc(CNc3ccc(C(=O)NC(CCC(=O)O)C(=O)O)cc3)cnc2n1 (centres undefined)	–	8.36% (inactive)

Biological target: Glutaminase kidney isoform, mitochondrial (Homo sapiens) (UniProt O94925)
Assay: qHTS for Inhibitors of Glutaminase (GLS): LOPAC Validation (AID 624146);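 also: glutamate product detected by oxidase and peroxidase coupled Amplex red fluorescence gain; % is scaled to controls: 0 for no effect and ±100 for the full control effect; nearly all actives have a fitted effect of over 60% in size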
Settings: glutaminase enzyme activity inhibition; series mostly up to 46.1 µM; activity change, negative = inhibition: at the top concentration
Summary of the method: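 Coupled fluorescence readout: glutamate oxidase/HRP/Amplex Red detect glutamate formed by hKGA from L-glutamine (1 mM solution added). Buffer 45 mM KH2PO4 pH 8.2, 0.02% Tween-20; reads at t0 and 30 min RT.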

Chain of Glutaminase kidney isoform, mitochondrial (Homo sapiens) (O94925 whole entry, looked up, canonical isoform): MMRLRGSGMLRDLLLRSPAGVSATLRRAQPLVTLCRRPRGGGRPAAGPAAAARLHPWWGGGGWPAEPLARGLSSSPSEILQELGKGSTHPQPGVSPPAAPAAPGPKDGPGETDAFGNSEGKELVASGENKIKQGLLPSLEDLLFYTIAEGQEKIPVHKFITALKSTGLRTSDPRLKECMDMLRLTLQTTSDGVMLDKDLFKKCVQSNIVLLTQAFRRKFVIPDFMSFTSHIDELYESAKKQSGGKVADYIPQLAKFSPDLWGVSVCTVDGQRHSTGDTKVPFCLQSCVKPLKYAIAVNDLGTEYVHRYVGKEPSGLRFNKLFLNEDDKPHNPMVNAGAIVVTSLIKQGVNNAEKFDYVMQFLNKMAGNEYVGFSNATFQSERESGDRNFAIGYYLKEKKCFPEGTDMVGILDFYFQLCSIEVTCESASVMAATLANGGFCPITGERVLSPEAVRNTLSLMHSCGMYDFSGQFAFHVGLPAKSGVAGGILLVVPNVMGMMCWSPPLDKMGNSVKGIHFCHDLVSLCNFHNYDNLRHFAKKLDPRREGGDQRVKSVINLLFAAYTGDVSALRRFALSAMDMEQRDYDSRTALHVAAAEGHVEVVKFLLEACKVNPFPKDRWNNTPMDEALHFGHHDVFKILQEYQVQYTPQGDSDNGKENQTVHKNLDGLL

SMILES	activity change, negative = inhibition
COc1cc2ncnc(Nc3cccc(Cl)c3)c2cc1OC	-8.72% (inactive)
CC(C)NCC(O)c1ccc(NS(C)(=O)=O)cc1 (centres undefined)	25.1% (inactive)
CCN1CCCC1CNC(=O)c1cc(S(N)(=O)=O)ccc1OC (centres undefined)	-11.7% (inactive)
Nc1nc(N)c2nc(CNc3ccc(C(=O)NC(CCC(=O)O)C(=O)O)cc3)cnc2n1 (centres undefined)	-12.9% (inactive)

Test system: not listed separately
Assay: qHTS of Trypanosoma Brucei Inhibitors: LOPAC Validation (AID 624147); also: 0% is about no effect
Settings: purified enzyme assay, luminescence, 45 min; series mostly up to 57.5 µM; activity change, negative = inhibition: at the top concentration
Summary of the method: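 TbPYK + substrate in 50 mM TEA pH 7.2, 100 mM KCl, 10 mM MgCl2, 0.05% BSA, 0.01% Tween-20; cpd pinned; ADP 130 uM final; 45 min RT; Kinase-Glo Plus 10 min; luminescence endpoint.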

SMILES	activity change, negative = inhibition
COc1cc2ncnc(Nc3cccc(Cl)c3)c2cc1OC	-6.6% (inactive)
CC(C)NCC(O)c1ccc(NS(C)(=O)=O)cc1 (centres undefined)	-14.6% (inactive)
CCN1CCCC1CNC(=O)c1cc(S(N)(=O)=O)ccc1OC (centres undefined)	-5.51% (inactive)
Nc1nc(N)c2nc(CNc3ccc(C(=O)NC(CCC(=O)O)C(=O)O)cc3)cnc2n1 (centres undefined)	2.66% (inactive)

Biological target: Glucagon-like peptide 1 receptor (Homo sapiens) (UniProt P43220)
Assay: qHTS of GLP-1 Receptor Agonists: LOPAC Validation (AID 624148);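 also: 0% is about no effect; higher luminescence signal means agonism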
Settings: GLP-1R agonist cell assay; series mostly up to 46.1 µM; activation: at the top concentration
Summary of the method: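 HEK293 cells stably co-expressing a cAMP-responsive luciferase reporter and a hypersensitive GLP-1R were plated 12 h at 37 °C and exposed to compounds for 4-6 hr at 37 °C, 5% CO2. Luminescence was read 12 min after adding detection reagent.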

Chain of Glucagon-like peptide 1 receptor (Homo sapiens) (P43220 whole entry, looked up): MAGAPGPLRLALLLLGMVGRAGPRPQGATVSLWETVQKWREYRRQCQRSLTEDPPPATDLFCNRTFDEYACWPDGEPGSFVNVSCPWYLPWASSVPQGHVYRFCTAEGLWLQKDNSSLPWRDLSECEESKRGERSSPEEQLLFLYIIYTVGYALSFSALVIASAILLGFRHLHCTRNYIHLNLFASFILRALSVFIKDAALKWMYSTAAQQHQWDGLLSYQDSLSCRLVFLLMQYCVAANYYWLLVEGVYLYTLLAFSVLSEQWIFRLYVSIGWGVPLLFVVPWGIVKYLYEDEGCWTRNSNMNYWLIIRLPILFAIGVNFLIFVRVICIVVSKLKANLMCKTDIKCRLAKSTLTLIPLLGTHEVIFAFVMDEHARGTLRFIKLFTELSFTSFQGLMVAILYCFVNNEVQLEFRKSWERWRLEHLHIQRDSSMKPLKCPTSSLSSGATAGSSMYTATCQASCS

SMILES	activation
COc1cc2ncnc(Nc3cccc(Cl)c3)c2cc1OC	9.81% (inactive)
CC(C)NCC(O)c1ccc(NS(C)(=O)=O)cc1 (centres undefined)	0.702% (inactive)
CCN1CCCC1CNC(=O)c1cc(S(N)(=O)=O)ccc1OC (centres undefined)	-1.66% (inactive)
Nc1nc(N)c2nc(CNc3ccc(C(=O)NC(CCC(=O)O)C(=O)O)cc3)cnc2n1 (centres undefined)	0.922% (inactive)
